HT1080NT lethal = kills 2HG-producing HT-1080-NT fibrosarcoma cells; HT-1080-NT fibrosarcoma viability, CellTiter-Glo ATP luminescence, 48 h; Potency, µM (series often up to 46.1 µM), inactives show at the highest dose activity, negative = less viability, hits mostly cytotoxic; 360,000 compounds, 1.6% hits; AID 686970;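 also: NT is the 2HG producing partner of a matched IDH1 knockdown line; 0% = DMSO-treated cells and -100% = media-only wells without cells; nearly all actives have a fitted effect of over 55% in size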
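Luminescent CellTiter-Glo readout after 48 hours of compound exposure at 37 degrees C defined viability of HT-1080-NT cells. Activity was normalized to DMSO wells and cell-free media wells; concentration-response curves were fitted and assigned curve classes.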
S2 tox = viability counter-screen for ATXN expression inhibitors. 400,000 compounds, 0.49% hits. S2 cells (HEK-293 line with an ATXN2-luciferase reporter) viability, CellTiter-Fluor protease fluorescence, 24 h. Potency, µM (series often up to 56.7 µM), hits mostly cytotoxic; also: nearly all actives have a fitted effect of over 40% in size
HT1080 IDH1KD tx = HT-1080 IDH1 knockdown cell toxicity (counter line). 360,000 compounds, 2% hits. HT-1080 IDH1 knockdown viability, ATP luminescence, 48 h. Potency, µM (series often up to 46.1 µM), without a hit: at the highest dose activity, negative = toxicity, hits mostly cytotoxic;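 also: 0% = DMSO wells and -100% = cell-free medium wells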
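Assay cells: HT-1080 with IDH1 knockdown, 750 per well, RPMI/5% FBS. Exposure: 48 h at 37 °C following 2 h pre-incubation. Read: CellTiter-Glo luminescence; fitted concentration-response, curve class assigned.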
ATXN2 expr inh = reduces ATXN2 reporter expression in HEK-293 cells | Potency, µM (top dose mostly 57 µM), for inactives: top-dose activity change, negative = inhibition, usual class: inhibitors | 360,000 compounds, 0.72% hits | HEK-293 ATXN2-luciferase reporter, luminescence, 24 h; also: % is scaled to controls: 0 for no effect and ±100 for the full control effect; nearly all actives have a fitted effect of over 55% in size
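qHTS (up to 57 uM final) was run with 24 h compound exposure of reporter cells at 37 °C. Each well was multiplexed: SteadyGlo luminescence measured ATXN2-luciferase expression after a fluorogenic Gly-Phe-AFC viability readout (25 uM final).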
HepG2 tox-1 = kills HepG2 cells in TGF-b inhibitor counter-screen | Potency, µM (series often up to 46.1 µM), inactives show at the top dose activity change, negative = cytotoxicity, actives largely listed as cytotoxic | 410,000 compounds, 0.76% hits | AID 588856 | HepG2 CAGA-GFP viability, ATP luminescence, 18 h
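HepG2 CAGA-GFP cells (1000/well, DMEM with 1% FBS) received compound, then TGF-beta at 500 pg/mL final, and were incubated 18 hours at 37 degrees C. Viability was read by CellTiter-Glo luminescence. Media-only wells were set as complete cell-killing and DMSO as no toxicity.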
TGFb SMAD3 inh = TGF-b pathway inhibition; 410,000 compounds, 1.2% hits; HepG2 CAGA-GFP TGF-b/SMAD3 reporter, GFP fluorescence, 18 h; TGF-beta stimulated, 500 pg/mL final; Potency, µM (titrated, usually from 46.1 µM), for the others: top-dose activity, negative = inhibition, hits mostly inhibitors; also: % is scaled to controls: 0 for no effect and ±100 for the full control effect; nearly all actives have a fitted effect of over 65% in size
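TGF-beta reporter screen: HEPG2 CAGA-GFP, 1% FBS, 500 pg/mL TGF-beta final, 18 h; per-cell GFP summed per well; curves fitted and categorized by class.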
TGFb confirm = confirmation of TGF-b signaling inhibitors in HepG2 reporter cells; shares compounds with TGFb SMAD3 inh; AID 720534; 1,600 compounds, 63% hits; Potency, µM (doses to about 46.1 µM), without a hit: top-dose activity, negative = inhibition, usual class: inhibitors; HepG2 CAGA-GFP TGF-b reporter, GFP fluorescence, 18 h; cells stimulated with TGF-beta, 500 pg/mL; also: % is scaled to controls: 0 for no effect and ±100 for the full control effect; nearly all actives have a fitted effect of over 65% in size
HepG2 tox-2 = toxic to HepG2 cells in TGF-b counterscreen. AID 720535. shares compounds with TGFb SMAD3 inh. Potency, µM (titrated, usually from 46.1 µM), without a hit: at the highest dose activity, negative = cytotoxicity, hits mostly inhibitors. 1,600 compounds, 27% hits. HepG2 CAGA-GFP viability, ATP luminescence, 18 h; cells stimulated with TGF-beta, 500 pg/mL; also: % is scaled to controls: 0 for no effect and ±100 for the full control effect; nearly all actives have a fitted effect of over 70% in size
TGFb CCL64 inh = orthogonal confirmation of TGF-b inhibitors in CCL64 cells; shares compounds with TGFb SMAD3 inh; CCL64 CAGA-GFP reporter, TGF-b stimulated, GFP fluorescence, 18 h; Potency, µM (series often up to 46.1 µM), without a hit: at the top dose activity, negative = inhibition, actives largely listed as inhibitors; 1,600 compounds, 41% hits; AID 720536; also: nearly all actives have a fitted effect of over 65% in size
COP TGFb inh = TGF-b inhibition validated with COP promoter | shares compounds with TGFb SMAD3 inh | HepG2 COP-GFP TGF-b reporter, GFP fluorescence, 18 h; cells stimulated by added recombinant TGF-beta | Potency, µM (top dose mostly 46.1 µM), without a hit: at the top dose activity, negative = inhibition, hits mostly inhibitors | 1,600 compounds, 3% hits; also: nearly all actives have a fitted effect of over 70% in size
* marks the source's active call; other numbers are inactive results; i = inactive; ? = inconclusive; . = not tested or not shown. A selection: hits, their analogues and other compounds. The true share with any hit is near 3.8%. Calls follow the shape of the dose curve; as a rule, active = well fitted curve in the direction sought with a large enough effect; inconclusive = small, poorly fitted or top-dose-only effect, or another doubt; inactive = no such curve, though single readings can be large; an effect the other way counts as inactive or inconclusive. Potency is read from the fitted curve at half-maximal effect.

SMILES	HT1080NT lethal	S2 tox	HT1080 IDH1KD tx	ATXN2 expr inh	HepG2 tox-1	TGFb SMAD3 inh	TGFb confirm	HepG2 tox-2	TGFb CCL64 inh	COP TGFb inh
O=C(NC[C@@H]1CC[C@@H](Cc2ccc(-c3ccccc3)cc2)O1)Nc1ccc(Br)cc1	?	?	-2%	?	-22%	11µM*	21µM*	-16%	-7%	-20%
CCCCC(CC)CNC(=O)c1ccc2c(=O)n(CCOC)c(=O)[nH]c2c1 (configuration not stated)	.	i	.	115%	1%	6%	.	.	.	.
CC(=O)c1cccc(NC(=O)CCc2c(C)nc3nc(CN)nn3c2C)c1	.	i	.	6%	4%	14%	.	.	.	.
Cc1ccc2c(C)ccnc2c1	.	.	.	.	-18%	?	.	.	.	.
Cc1cc(C(=O)NCc2nc(-c3cccc(NC(=O)c4ccccc4)c3)oc2C)nc(C)n1	.	i	.	.	.	.	.	.	.	.
Cc1ccc(NC(=O)c2cc(C(=O)c3cc(Cl)ccc3O)cn(-c3ccc(C)cc3)c2=O)cc1	-1%	i	-7%	-17%	-35%	7.9µM*	?	?	?	2%
O=C(CNS(=O)(=O)c1ccc([N+](=O)[O-])cc1)N/N=C\c1ccc(O)cc1	-2%	i	-4%	.	-38%	-5%	.	.	.	.
Cc1oc2c(C)c(O)ccc2c(=O)c1-c1cnn(-c2ccccc2)c1	8%	i	2%	-6%	-73%	?	.	.	.	.
O=C(CCn1c(=O)[nH]c2ccccc21)NCC1Cc2cc(Cl)cc(-c3ccncc3)c2O1 (configuration not stated)	.	i	.	.	.	.	.	.	.	.
COc1c(Br)cc(Br)cc1/C=N/NC(=O)c1ccncc1	1%	i	1%	-6%	0%	6%	.	.	.	.
COc1cccc(/C=N/NC(=O)c2ccncc2)c1OC(=O)c1ccc(Br)cc1	?	?	?	?	-36%	?	?	-20%	?	8%
COc1ccc(C(=O)Nc2nc3ccc(OC)cc3s2)cc1	-24%	?	-14%	?	-23%	-4%	.	.	.	.

Screening results deposited in PubChem by National Center for Advancing Translational Sciences (NCATS).
